For five molecules, composite z-score and z-score results are on record in PubChem BioAssay.

Experiment [1] relates to Plasmodium falciparum Sir2 (PF13_0152, Sir2A). Nature of the experiment: Plasmodium falciparum Sir2A binding compounds – biochemical, small-molecule microarray, 635 nm fluorescence, primary screen (AID 1098).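 Note: score merges spot fluorescence intensity with its signal-to-noise ratio.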 As to conditions: fluorescence 635 nm, higher = more signal.
Experiment [2] in a line: probe aDKK1 binding to arrayed compounds – biochemical, biotinylated probe, 635/667 nm fluorescence, primary screen (AID 1099).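 Note: score merges 667nm spot fluorescence with signal to noise across triplicate slides.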 As to conditions: small-molecule microarray, higher = more signal.
The nature of experiment [3]: probe aCHRDL2 binding to arrayed compounds – biochemical, biotinylated probe, 635/667 nm fluorescence, primary screen (AID 1100). As to conditions: small-molecule microarray, higher = more signal.
A short description of experiment [4]: change in splice reporter luminescence, either direction, cell-based, HEK293, spliceosome inhibition project, primary screen (AID 1101).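 Note: HEK293 cells carrying a splicing-competent luciferase reporter gene; test concentration not given here.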 As to conditions: HEK293 splicing luciferase reporter, 24 h, higher = more signal, called active from +8 up or from −8 down.
Experiment [5] has as its target Fibroblast growth factor 10 (Homo sapiens) (UniProt O15520). As to the kind of experiment: compounds binding fibroblast growth factor 10 – biochemical, small-molecule microarray, 635 nm fluorescence, primary screen (AID 1102). The conditions noted are these: FGF10 binding, fluorescence 635 nm, higher = more signal.
For experiment [6], the system named is glycogen synthase kinase-3 (GSK3A per assay name; protocol says GSK3B). Nature of the experiment: compounds binding glycogen synthase kinase-3 – biochemical, small-molecule microarray, 635 nm fluorescence, GSK3A, primary screen (AID 1103). Note: the record names both GSK3A and GSK3B. As to conditions: fluorescence 635 nm, higher = more signal.
In experiment [7] the target is Epidermal growth factor receptor (Homo sapiens) (UniProt P00533). As to the kind of experiment: compounds binding epidermal growth factor receptor – biochemical, small-molecule microarray, 635 nm fluorescence, primary screen (AID 1104).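 Note: score merges 667 nm emission intensity with spot signal to noise over triplicate slides.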 As to conditions: EGFR binding, higher = more signal.
Sequence of Epidermal growth factor receptor (Homo sapiens) (P00533 whole entry, looked up): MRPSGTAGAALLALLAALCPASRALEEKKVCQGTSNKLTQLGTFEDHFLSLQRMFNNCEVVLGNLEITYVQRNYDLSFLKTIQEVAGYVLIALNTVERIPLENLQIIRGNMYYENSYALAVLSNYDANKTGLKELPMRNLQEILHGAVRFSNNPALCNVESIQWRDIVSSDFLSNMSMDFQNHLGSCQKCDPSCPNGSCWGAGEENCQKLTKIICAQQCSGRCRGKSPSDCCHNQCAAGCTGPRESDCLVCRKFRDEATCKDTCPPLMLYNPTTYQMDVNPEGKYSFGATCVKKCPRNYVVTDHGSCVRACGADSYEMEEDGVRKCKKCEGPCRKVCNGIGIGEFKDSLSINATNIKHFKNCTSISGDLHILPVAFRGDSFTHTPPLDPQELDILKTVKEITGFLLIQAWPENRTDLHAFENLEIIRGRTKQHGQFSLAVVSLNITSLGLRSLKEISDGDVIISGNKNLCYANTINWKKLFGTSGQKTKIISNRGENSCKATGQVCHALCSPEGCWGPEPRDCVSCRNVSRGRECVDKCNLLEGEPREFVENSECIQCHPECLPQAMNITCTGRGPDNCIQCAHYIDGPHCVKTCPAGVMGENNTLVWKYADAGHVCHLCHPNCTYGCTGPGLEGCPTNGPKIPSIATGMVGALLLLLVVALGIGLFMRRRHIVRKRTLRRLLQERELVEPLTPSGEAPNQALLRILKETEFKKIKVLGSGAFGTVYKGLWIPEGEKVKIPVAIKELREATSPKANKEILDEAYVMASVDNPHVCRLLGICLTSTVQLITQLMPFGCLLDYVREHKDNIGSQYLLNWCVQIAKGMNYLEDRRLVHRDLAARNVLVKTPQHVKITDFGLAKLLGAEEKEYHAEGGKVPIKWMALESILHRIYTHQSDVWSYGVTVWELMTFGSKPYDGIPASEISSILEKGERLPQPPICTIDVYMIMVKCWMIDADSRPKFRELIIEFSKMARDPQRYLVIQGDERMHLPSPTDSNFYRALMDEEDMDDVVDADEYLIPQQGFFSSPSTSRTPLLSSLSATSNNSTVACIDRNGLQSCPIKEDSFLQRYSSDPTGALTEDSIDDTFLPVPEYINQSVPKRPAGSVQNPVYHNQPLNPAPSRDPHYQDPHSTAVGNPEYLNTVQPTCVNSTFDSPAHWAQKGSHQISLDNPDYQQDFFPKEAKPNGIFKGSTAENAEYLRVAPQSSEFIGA
Experiment [8] deals with Follistatin-related protein 3 (Homo sapiens) (UniProt O95633). As to the kind of experiment: compounds binding follistatin-related protein 3 – biochemical, small-molecule microarray, 635 nm fluorescence, primary screen (AID 1105).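 Note: score merges emission near 667 nm and signal to noise per printed spot across three slides.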 The conditions noted are these: FSTL3 binding, higher = more signal.
Sequence of Follistatin-related protein 3 (Homo sapiens) (O95633 whole entry, looked up): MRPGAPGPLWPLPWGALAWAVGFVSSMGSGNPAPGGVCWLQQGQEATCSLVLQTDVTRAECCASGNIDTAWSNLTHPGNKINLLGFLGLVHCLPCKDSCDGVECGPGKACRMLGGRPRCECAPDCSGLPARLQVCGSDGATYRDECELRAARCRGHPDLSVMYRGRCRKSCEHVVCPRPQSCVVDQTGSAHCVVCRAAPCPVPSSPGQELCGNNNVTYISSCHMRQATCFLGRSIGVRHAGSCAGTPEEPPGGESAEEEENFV
The target of experiment [9] is Dickkopf-related protein 1 (Homo sapiens) (UniProt O94907). Nature of the experiment: small molecules binding DKK1 protein – biochemical, small-molecule microarray, 635 nm fluorescence scan, primary screen (AID 1106).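 Note: score merges emission near 667 nm with signal to noise over three replicate slides.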 As to conditions: higher = more signal.
Sequence of Dickkopf-related protein 1 (Homo sapiens) (O94907 whole entry, looked up): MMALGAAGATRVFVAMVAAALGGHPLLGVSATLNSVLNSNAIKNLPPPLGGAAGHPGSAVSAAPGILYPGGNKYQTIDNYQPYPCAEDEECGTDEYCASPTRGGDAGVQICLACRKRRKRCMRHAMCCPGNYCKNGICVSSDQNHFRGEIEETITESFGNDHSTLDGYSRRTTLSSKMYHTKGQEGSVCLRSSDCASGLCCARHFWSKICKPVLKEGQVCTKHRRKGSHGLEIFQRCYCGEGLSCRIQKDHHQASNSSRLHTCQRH
Experiment [10] concerns Inhibin beta A chain (activin A). As to the kind of experiment: small molecules binding activin A – biochemical, small-molecule microarray, 635 nm fluorescence scan, primary screen (AID 1107).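 Note: mouse activin A protein probed at 4.33 µg/mL on printed slides; score merges bound-protein fluorescence near 667 nm with spot signal-to-noise.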 As to conditions: INHBA, higher = more signal.
Experiment [11] concerns Human papillomavirus type 1a protein E7 (residues 44-93). Nature of the experiment: small molecules binding HPV E7 44-93 – biochemical, small-molecule microarray, residues 44-93, 635 nm fluorescence, primary screen (AID 1108).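 Note: E7 fragment applied at 1 µg/mL in TBST for 1 h at 4 C; score combines spot fluorescence with its signal to noise ratio.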 As to conditions: fluorescence 635 nm, higher = more signal.
Experiment [12] in a line: hepatitis C replication reporter changes, two-sided – Huh7 cells, luciferase reporter, HCV replication inhibitor project, primary screen (AID 1109).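 Note: huh7 hepatoma cells harbouring a luciferase neomycin HCV replicon reporter; luciferase luminescence as measure of HCV replicon replication; test concentration not given here.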 The conditions noted are these: Huh7 HCV replicon luciferase reporter, 48 h; higher = more signal.
For experiment [13], the target named is Left-right determination factor 2 (Homo sapiens) (UniProt O00292). Nature of the experiment: small molecules binding LEFTY2 protein – biochemical, small-molecule microarray, 635 nm fluorescence scan, primary screen (AID 1110). The conditions noted are these: higher = more signal.
Sequence of Left-right determination factor 2 (Homo sapiens) (O00292 whole entry, looked up): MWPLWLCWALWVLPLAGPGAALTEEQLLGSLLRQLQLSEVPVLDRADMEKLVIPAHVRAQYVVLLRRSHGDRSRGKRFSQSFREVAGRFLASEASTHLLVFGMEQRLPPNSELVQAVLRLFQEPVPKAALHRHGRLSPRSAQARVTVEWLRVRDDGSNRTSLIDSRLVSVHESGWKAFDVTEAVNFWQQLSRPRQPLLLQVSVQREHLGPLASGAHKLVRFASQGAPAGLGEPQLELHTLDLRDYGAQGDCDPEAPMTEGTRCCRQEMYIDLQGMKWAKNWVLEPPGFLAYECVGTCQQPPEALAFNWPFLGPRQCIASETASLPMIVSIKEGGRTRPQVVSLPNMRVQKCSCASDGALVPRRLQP
The target in experiment [14] is Calmodulin-1 (Homo sapiens) (UniProt P0DP23). As to the kind of experiment: small molecules binding calmodulin-1 with EGTA – biochemical, small-molecule microarray, Cy5-labelled CALM1, profiling panel (AID 1111).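 Note: labelled calmodulin applied in Tris saline Tween buffer holding calcium plus EGTA and DTT.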 The conditions noted are these: Cy5-CALM1 binding fluorescence, higher = more signal.
Experiment [15] has the same target. Nature of the experiment: small molecules binding Ca-loaded calmodulin-1 – biochemical, small-molecule microarray, Cy5-labelled CALM1, plus calcium, artefact control for SMM control-protein annotation, profiling panel (AID 1112).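 Note: score merges spot fluorescence with signal to noise from triplicate slides.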 As to conditions: Cy5-CALM1 binding fluorescence, higher = more signal.
Experiment [16] is described as follows: probe aWnt5a binding to arrayed compounds – biochemical, biotinylated probe, 635/667 nm fluorescence, primary screen (AID 1113).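 Note: score merges 667 nm fluorescence intensity with signal-to-noise per printed feature.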 The conditions noted are these: small-molecule microarray, higher = more signal.
Experiment [17] is described as follows: probe aShh binding to arrayed compounds – biochemical, biotinylated probe, 635/667 nm fluorescence, primary screen (AID 1114).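 Note: probe is biotin-labelled aShh protein from a stem cell growth factor screen; measures binding of labelled protein to compounds printed on the slide; score merges feature fluorescence at 667 nm with signal-to-noise.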 As to conditions: small-molecule microarray, higher = more signal.
Experiment [18] is described as follows: probe aNog binding to arrayed compounds – biochemical, biotinylated probe, 635/667 nm fluorescence, primary screen (AID 1115).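 Note: probe is biotinylated aNog protein used at 0.15 µg/mL for 1 h at 4 C; z-score combines 667 nm fluorescence of each spot with its signal to noise.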 The conditions noted are these: small-molecule microarray, higher = more signal.
Experiment [19] addresses Torsin-1A-interacting protein 1 (Homo sapiens) (UniProt Q5JTV8). As to the kind of experiment: compound microarray binding of lysate hLAP1 – cell lysate, small-molecule microarray, COS7 lysate, 635/667 nm fluorescence, primary screen (AID 1116). As to conditions: 635 nm fluorescence, higher = more signal.
The target in experiment [20] is Alpha-bungarotoxin (Bungarus multicinctus) (UniProt P60615). Nature of the experiment: compounds binding labelled alpha-BTX control protein – biochemical, small-molecule microarray, Alexa647 label, 635/667 nm fluorescence, artefact control for SMM control protein annotation, profiling panel (AID 1117). The conditions noted are these: alpha-BTX-A647 binding fluorescence, higher = more signal.
Sequence of Alpha-bungarotoxin (Bungarus multicinctus) (P60615 whole entry, looked up): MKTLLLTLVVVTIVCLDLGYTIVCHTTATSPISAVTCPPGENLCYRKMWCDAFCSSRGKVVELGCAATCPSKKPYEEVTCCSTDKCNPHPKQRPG

The source made the active and inactive calls.

Sequence of Torsin-1A-interacting protein 1 (Homo sapiens) (Q5JTV8 whole entry, looked up): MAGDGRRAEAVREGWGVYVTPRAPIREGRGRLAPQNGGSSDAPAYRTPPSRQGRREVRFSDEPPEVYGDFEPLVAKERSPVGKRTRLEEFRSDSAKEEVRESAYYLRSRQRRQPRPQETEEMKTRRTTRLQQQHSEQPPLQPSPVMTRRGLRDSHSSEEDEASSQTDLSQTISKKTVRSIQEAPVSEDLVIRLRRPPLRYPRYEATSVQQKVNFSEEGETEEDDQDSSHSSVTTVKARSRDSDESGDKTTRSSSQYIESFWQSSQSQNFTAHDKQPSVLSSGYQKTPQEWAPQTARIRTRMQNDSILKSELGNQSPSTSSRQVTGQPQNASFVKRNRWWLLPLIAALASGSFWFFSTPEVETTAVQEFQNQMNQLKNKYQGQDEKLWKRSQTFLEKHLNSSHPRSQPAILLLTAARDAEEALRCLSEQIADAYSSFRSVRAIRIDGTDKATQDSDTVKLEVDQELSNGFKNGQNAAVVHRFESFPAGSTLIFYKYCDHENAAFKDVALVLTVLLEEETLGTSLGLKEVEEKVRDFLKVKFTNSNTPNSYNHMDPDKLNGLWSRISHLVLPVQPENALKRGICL
Sequence of Fibroblast growth factor 10 (Homo sapiens) (O15520 whole entry, looked up): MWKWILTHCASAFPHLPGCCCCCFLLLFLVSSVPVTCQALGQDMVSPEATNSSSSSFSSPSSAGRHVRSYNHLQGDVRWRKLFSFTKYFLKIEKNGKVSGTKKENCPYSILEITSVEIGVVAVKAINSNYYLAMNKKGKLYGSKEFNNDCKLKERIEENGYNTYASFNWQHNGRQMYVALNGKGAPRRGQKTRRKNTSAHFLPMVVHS

For `C[N+](C)(C)CCCCNC(=O)[C@H]1C[C@H]2C(=O)N[C@@H](Cc3ccccc3)C(=O)N2[C@H]1c1cccc(OCCO)c1`, the composite z-score was 1.59 in [1]; 0.104 in experiment [2]; -0.17 in [3]; 1.44 in experiment [5]; 1.13 in experiment [6]; 0.899 in experiment [7]. Besides, the composite z-score in [8] is 1.48; in [9], 2.04; in experiment [10], 0.748; in experiment [11], -0.365; in experiment [13], 1.34; in experiment [14], -1.14. Moreover, the composite z-score in experiment [15] is -1.7; in experiment [16], -0.0495; in experiment [17], 0.151; in experiment [18], -0.456; in [19], 1.17; in experiment [20], -0.245. Besides, the z-score in [4] was -0.161 (inactive); in [12], -0.741.
`O=C(NCc1ccccc1)[C@@H]1c2ccccc2C(=O)N(Cc2ccc(OC(F)(F)F)cc2)[C@H]1c1ccc(CO)cc1`: the composite z-score in [1] was 1.34; in [2] it was 0.658; in [3], -0.0614; in experiment [5], -0.354; in experiment [6], 0.37; in experiment [7] it was -0.942. Further, the composite z-score was -0.88 in experiment [8]; -0.808 in [9]; -0.187 in [10]; 0.259 in [11]; -0.725 in [13]; -0.437 in [14]. The composite z-score in experiment [15] was 0.284; in experiment [16] it was -0.0735; in experiment [17], -0.0813; in experiment [18], 0.868; in experiment [19], 1.15; in experiment [20], -0.0863. For the same molecule, the z-score in experiment [4] was -1.19 (inactive); in [12], -1.1.
For the molecule `COC(=O)[C@]1(CCC(=O)OC(C)(C)C)N=C(c2ccc(OCCCO)cc2)O[C@@H]1c1ccccc1N=[N+]=[N-]`, the composite z-score in experiment [1] is 0.911; in experiment [2], 0.254; in experiment [3], 0.855; in experiment [5] it was 0.49; in experiment [6], -0.107; in experiment [7], -0.287. Further, the composite z-score in experiment [8] was 0.168; in experiment [9], -0.281; in experiment [10] it was 0.809; in experiment [11], 0.892; in [13], -0.557; in [14] it was -0.175. For the same molecule, the composite z-score in experiment [15] is -0.875; in [16], 0.0403; in experiment [17] it was -0.119; in [18], 0.504; in [19], 0.468; in [20], 0.302. Besides, the z-score in experiment [4] is -0.229 (inactive); in [12] it was -2.05.
Consider `COc1ccc([Si](C)(C)[C@@H]2[C@@H](CC(=O)N(CCO)Cc3ccccc3)O[C@]3(C(=O)N(Cc4ccc(I)cc4)c4ccccc43)[C@H]2C)cc1`, for which the composite z-score came out at 0.625 in [1]; 0.346 in experiment [2]; 0.351 in [3]; 1.1 in experiment [5]; 0.301 in experiment [6]; 1.03 in experiment [7]. Moreover, the composite z-score was 1.37 in experiment [8]; 1.2 in [9]; 1.58 in experiment [10]; 0.684 in [11]; 0.792 in [13]; 1.61 in experiment [14]. Further, the composite z-score in experiment [15] is 0.54; in experiment [16], -0.0718; in experiment [17], 0.531; in experiment [18], -0.0815; in experiment [19], 1.23; in experiment [20] it was 0.375. Also, the results for the z-score in experiment [4] and in experiment [12] were -2.35 (inactive) and -4.03, respectively.
With `O=C1NC(=O)C2C1C=CC(C(O)c1ccc([N+](=O)[O-])cc1)N2Nc1ccccn1` (stereo not given), the composite z-score in [1] was -0.0076; in experiment [2], 0.0152; in experiment [3] it was 0.14; in [5] it was 0.32; in experiment [6] it was -0.34; in [7], 0.633. For the same molecule, the composite z-score is -0.0907 in [8]; 0.328 in experiment [9]; 0.854 in experiment [10]; -0.382 in experiment [11]; 0.33 in experiment [13]; 0.259 in experiment [14]. The composite z-score is -0.746 in experiment [15]; -0.102 in [16]; -0.138 in experiment [17]; 0.0193 in experiment [18]; 0.45 in experiment [19]; -0.011 in experiment [20]. Also, the results for the z-score in [4] and in experiment [12] were 1.34 (inactive) and 0.403, respectively.
